According to PubChem BioAssay AID1159580 (chemical genetic matrix, 2015):
The campaign covered roughly 5,500 compounds. About 2,000 (36%) were called active. Inconclusive results (about 18%) are left out. No stated cut-off is given here; in the data, active means normalized growth mostly below about 0.91 (no sharp cut-off); inconclusive means no clear call, values can overlap the other calls; inactive means mostly above about 0.92. The list shows a part of the results.

Assay: chemical genetic growth profiling, strain panel (AID 1159580);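 further: tested at 20 µM; growth read once vehicle control cultures reached saturation at 30 °C; 1 = growth at the plate median or of vehicle wells; lower values mean less growth of the strain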
Details: growth OD
[1] = S. cerevisiae deletion strains, locus YAL013W, strain DEP1, active compounds read low
[2] = S. cerevisiae deletion strains, locus YBR229C, strain ROT2, active compounds read low
[3] = S. cerevisiae deletion strains, locus YCL061C, strain MRC1, active compounds read low
[4] = S. cerevisiae deletion strains, locus YDL101C, strain DUN1, active compounds read low
[5] = S. cerevisiae deletion strains, locus YDR150W, strain NUM1, active compounds read low
[6] = S. cerevisiae deletion strains, locus YEL061C, strain CIN8, active compounds read low
[7] = S. cerevisiae deletion strains, locus YGR078C, strain PAC10, active compounds read low
[8] = S. cerevisiae deletion strains, locus YGR229C, strain SMI1, active compounds read low
[9] = S. cerevisiae deletion strains, locus YHR030C, strain SLT2, active compounds read low
[10] = S. cerevisiae deletion strains, locus YHR087W, strain rtc3, active compounds read low
[11] = S. cerevisiae deletion strains, locus YJR043C, strain POL32, active compounds read low
[12] = S. cerevisiae deletion strains, locus YJR075W, strain HOC1, active compounds read low
[13] = S. cerevisiae deletion strains, locus YKL190W, strain CNB1, active compounds read low
[14] = S. cerevisiae deletion strains, locus YLR039C, strain RIC1, active compounds read low
[15] = S. cerevisiae deletion strains, locus YLR058C, strain SHM2 (second series), active compounds read low
[16] = S. cerevisiae deletion strains, locus YLR085C, strain ARP6, active compounds read low
[17] = S. cerevisiae deletion strains, locus YLR262C, strain YPT6, active compounds read low
[18] = S. cerevisiae deletion strains, locus YML094W, strain GIM5, active compounds read low
[19] = S. cerevisiae deletion strains, locus YMR219W, strain ESC1, active compounds read low
[20] = S. cerevisiae deletion strains, locus YMR263W, strain SAP30, active compounds read low
[21] = S. cerevisiae deletion strains, locus YNL128W, strain TEP1, active compounds read low
[22] = S. cerevisiae deletion strains, locus YNL153C, strain GIM3, active compounds read low
[23] = S. cerevisiae deletion strains, locus YNL298W, strain CLA4 (second series), active compounds read low
[24] = S. cerevisiae deletion strains, locus YNL322C, strain KRE1, active compounds read low
[25] = S. cerevisiae deletion strains, locus YNR030W, strain Alg12, active compounds read low
[26] = S. cerevisiae deletion strains, locus YPL055C, strain LGE1, active compounds read low
[27] = S. cerevisiae deletion strains, locus YPL241C, strain CIN2, active compounds read low
[28] = S. cerevisiae deletion strains, locus YPR135W, strain CTF4, active compounds read low

Measured: normalized growth

CC(O)CNc1ccc(C(F)(F)F)cc1[N+](=O)[O-] (stereo unspecified)
inactive: [1] 1.01 | [2] 1.01 | [3] 1.03 | [4] 1.03 | [5] 1.04 | [6] 0.997 | [7] 1.02 | [8] 0.993 | [9] 0.987 | [10] 1 | [11] 1.02 | [12] 1.04 | [13] 1.02 | [14] 1.08 | [15] 0.998 | [16] 0.989 | [17] 0.985 | [18] 0.947 | [19] 1 | [20] 1.02 | S. cerevisiae deletion strains, locus YMR307W, strain GAS1, active compounds read low 1.03 | [21] 1.02 | [22] 0.998 | [23] 1.05 | [24] 1 | [25] 0.999 | [26] 0.966 | [27] 1.01 | [28] 1.01

Cc1cc(C)c(C(=O)NCCNc2ccc(C(F)(F)F)cc2[N+](=O)[O-])c(C)c1
active: [6] 0.862 | [9] 0.259 | [10] 0.89 | [13] 0.794 | [14] 0.473 | [16] 0.331 | [17] 0.58 | [18] 0.817 | [23] 0.785 | [25] 0.652 | [26] 0.687 | [27] 0.846 | [28] 0.55
inactive: [1] 0.97 | [2] 0.951 | [3] 0.966 | [4] 0.98 | S. cerevisiae deletion strains, locus YDL134C, strain PPH21, active compounds read low 0.971 | [5] 0.9 | [7] 0.953 | [8] 1 | S. cerevisiae deletion strains, locus YJL187C, strain SWE1, active compounds read low 0.978 | [11] 0.968 | [12] 0.895 | [15] 0.996 | [19] 0.98 | [20] 0.96 | [21] 0.957 | [22] 0.964 | [24] 0.986 | S. cerevisiae strains, strain wild type, active compounds read low 0.916

Cc1c(C(=O)NCCNc2ccc(C(F)(F)F)cc2[N+](=O)[O-])cnn1-c1ccc(F)cc1
inactive: S. cerevisiae deletion strains, locus YAR019C, strain CDC15, active compounds read low 0.981 | S. cerevisiae deletion strains, locus YBL105C, strain PKC1, active compounds read low 0.971 | S. cerevisiae deletion strains, locus YBR135W, strain CKS1, active compounds read low 0.974 | S. cerevisiae deletion strains, locus YBR136W, strain MEC1, active compounds read low 0.978 | S. cerevisiae deletion strains, locus YBR160W, strain CDC28, active compounds read low 0.979 | S. cerevisiae deletion strains, locus YDL017W, strain CDC7, active compounds read low 0.982 | S. cerevisiae deletion strains, locus YDL028C, strain MPS1, active compounds read low 0.989 | [4] 0.988 | S. cerevisiae deletion strains, locus YDL108W, strain KIN28, active compounds read low 0.982 | S. cerevisiae deletion strains, locus YDL132W, strain cdc53, active compounds read low 0.978 | S. cerevisiae deletion strains, locus YDL214C, strain PRR2, active compounds read low 0.958 | S. cerevisiae deletion strains, locus YDR052C, strain DBF4, active compounds read low 0.985 | S. cerevisiae deletion strains, locus YDR054C, strain cdc34, active compounds read low 0.956 | S. cerevisiae deletion strains, locus YDR226W, strain ADK1, active compounds read low 0.982 | S. cerevisiae deletion strains, locus YDR477W, strain SNF1, active compounds read low 0.968 | S. cerevisiae deletion strains, locus YER123W, strain YCK3, active compounds read low 0.966 | S. cerevisiae deletion strains, locus YER133W, strain GLC7, active compounds read low 0.982 | S. cerevisiae deletion strains, locus YFL009W, strain cdc4, active compounds read low 0.98 | S. cerevisiae deletion strains, locus YFL029C, strain CAK1, active compounds read low 0.977 | S. cerevisiae deletion strains, locus YFR003C, strain YPI1, active compounds read low 0.984 | S. cerevisiae deletion strains, locus YFR019W, strain FAB1, active compounds read low 0.973 | S. cerevisiae deletion strains, locus YFR028C, strain CDC14, active compounds read low 0.978 | S. cerevisiae deletion strains, locus YGR040W, strain KSS1, active compounds read low 0.958 | S. cerevisiae deletion strains, locus YGR052W, strain FMP48, active compounds read low 1.06 | S. cerevisiae deletion strains, locus YGR092W, strain DBF2, active compounds read low 0.935 | [9] 0.97 | S. cerevisiae deletion strains, locus YHR079C, strain IRE1, active compounds read low 0.954 | S. cerevisiae deletion strains, locus YHR082C, strain KSP1, active compounds read low 1.01 | S. cerevisiae deletion strains, locus YHR205W, strain SCH9, active compounds read low 0.962 | S. cerevisiae deletion strains, locus YIL147C, strain SLN1, active compounds read low 0.986 | S. cerevisiae deletion strains, locus YJL095W, strain BCK1, active compounds read low 0.978 | S. cerevisiae deletion strains, locus YJL128C, strain PBS2, active compounds read low 0.946 | S. cerevisiae deletion strains, locus YJL157C, strain FAR1, active compounds read low 0.943 | S. cerevisiae deletion strains, locus YJR016C, strain ILV3, active compounds read low 0.984 | S. cerevisiae deletion strains, locus YJR066W, strain TOR1 (second series), active compounds read low 0.933 | S. cerevisiae deletion strains, locus YJR066W, strain TOR1, active compounds read low 0.999 | S. cerevisiae deletion strains, locus YKL048C, strain ELM1, active compounds read low 0.949 | S. cerevisiae deletion strains, locus YKL067W, strain YNK1, active compounds read low 0.97 | S. cerevisiae deletion strains, locus YKL101W, strain HSL1, active compounds read low 0.947 | S. cerevisiae deletion strains, locus YKL193C, strain SDS22, active compounds read low 0.983 | S. cerevisiae deletion strains, locus YKL203C, strain TOR2, active compounds read low 1.01 | S. cerevisiae deletion strains, locus YLR113W, strain HOG1, active compounds read low 0.904 | S. cerevisiae deletion strains, locus YLR133W, strain CKI1, active compounds read low 0.941 | S. cerevisiae deletion strains, locus YLR403W, strain SFP1, active compounds read low 0.937 | S. cerevisiae deletion strains, locus YML070W, strain DAK1, active compounds read low 0.94 | S. cerevisiae deletion strains, locus YMR001C, strain CDC5, active compounds read low 0.985 | S. cerevisiae deletion strains, locus YMR205C, strain PFK2 (second series), active compounds read low 0.978 | S. cerevisiae deletion strains, locus YMR277W, strain FCP1, active compounds read low 0.991 | S. cerevisiae deletion strains, locus YNL006W, strain LST8, active compounds read low 1 | S. cerevisiae deletion strains, locus YNL020C, strain ARK1, active compounds read low 0.941 | S. cerevisiae deletion strains, locus YNL161W, strain CBK1, active compounds read low 0.975 | S. cerevisiae deletion strains, locus YNL183C, strain NPR1, active compounds read low 0.986 | S. cerevisiae deletion strains, locus YNL207W, strain RIO2, active compounds read low 0.973 | S. cerevisiae deletion strains, locus YNL222W, strain SSU72, active compounds read low 0.974 | S. cerevisiae deletion strains, locus YNL307C, strain MCK1 (second series), active compounds read low 0.939 | S. cerevisiae deletion strains, locus YOL078W, strain AVO1, active compounds read low 0.986 | S. cerevisiae deletion strains, locus YOL136C, strain PFK27, active compounds read low 0.938 | S. cerevisiae deletion strains, locus YOR061W, strain CKA2, active compounds read low 0.99 | S. cerevisiae deletion strains, locus YOR119C, strain RIO1, active compounds read low 1.01 | S. cerevisiae deletion strains, locus YOR231W, strain MKK1, active compounds read low 0.912 | S. cerevisiae deletion strains, locus YOR329C, strain SCD5, active compounds read low 0.984 | S. cerevisiae deletion strains, locus YPL031C, strain PHO85, active compounds read low 0.96 | S. cerevisiae deletion strains, locus YPL153C, strain RAD53, active compounds read low 0.954 | S. cerevisiae deletion strains, locus YPL204W, strain HRR25, active compounds read low 0.943 | S. cerevisiae deletion strains, locus YPL209C, strain IPL1, active compounds read low 0.979 | S. cerevisiae deletion strains, locus YPL256C, strain CLN2, active compounds read low 0.908 | S. cerevisiae deletion strains, locus YPR025C, strain CCL1, active compounds read low 0.979 | S. cerevisiae deletion strains, locus YPR106W, strain ISR1, active compounds read low 0.965 | S. cerevisiae deletion strains, locus YPR111W, strain DBF20, active compounds read low 0.962 | S. cerevisiae deletion strains, strain NNK1, active compounds read low 0.971 | S. cerevisiae deletion strains, strain TSCII, active compounds read low 0.982
